According to PubChem BioAssay AID1159580 (chemical genetic matrix, 2015):
Several values for one entry are separate records, joined by “and”; a condition that tells them apart may be missing. Equal values may be shown once. In all, about 5,500 compounds went through this assay and about 2,000 (36%) were called active. Roughly 18% stayed inconclusive and do not appear here. No stated cut-off is given here; in the data, active means normalized growth mostly below about 0.91 (no sharp cut-off); inconclusive means no clear call, values can overlap the other calls; inactive means mostly above about 0.92. The list shows a part of the results.

Assay: chemical genetic growth profiling, strain panel (AID 1159580);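 further: tested at 20 µM; growth read once vehicle control cultures reached saturation at 30 °C; 1 = growth at the plate median or of vehicle wells; lower values mean less growth of the strain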
Details: growth OD

Measured: normalized growth

NC(N)=NCCCCN=C(N)N
inactive: S. cerevisiae deletion strains, locus YKL009W, strain mrt4, active compounds read low 1 | S. cerevisiae deletion strains, locus YKL068W, active compounds read low 0.988 | S. cerevisiae deletion strains, locus YKL085W, strain MDH1 (second series), active compounds read low 1.03 | S. cerevisiae deletion strains, locus YKL085W, strain MDH1, active compounds read low 1.03 | S. cerevisiae deletion strains, locus YKL160W, strain elf1, active compounds read low 1.02 | S. cerevisiae deletion strains, locus YKL190W, strain CNB1, active compounds read low 0.985 | S. cerevisiae deletion strains, locus YKR001C, strain vps1, active compounds read low 1.01 | S. cerevisiae deletion strains, locus YKR026C, strain gcn3, active compounds read low 0.995 | S. cerevisiae deletion strains, locus YKR091W, strain srl3, active compounds read low 1 | S. cerevisiae deletion strains, locus YLL001W, strain dnm1, active compounds read low 1.01 | S. cerevisiae deletion strains, locus YLL026W, active compounds read low 1.01 | S. cerevisiae deletion strains, locus YLL041C, strain sdh2, active compounds read low 0.986 | S. cerevisiae deletion strains, locus YLR027C, strain aat2, active compounds read low 1 | S. cerevisiae deletion strains, locus YLR039C, strain RIC1, active compounds read low 0.99 | S. cerevisiae deletion strains, locus YLR058C, strain SHM2, active compounds read low 0.972 | S. cerevisiae deletion strains, locus YLR102C, strain apc9, active compounds read low 0.993 | S. cerevisiae deletion strains, locus YLR113W, strain HOG1, active compounds read low 0.97 | S. cerevisiae deletion strains, locus YLR221C, strain rsa3, active compounds read low 1.04 | S. cerevisiae deletion strains, locus YLR258W, strain gsy2, active compounds read low 1.01 | S. cerevisiae deletion strains, locus YLR262C, strain YPT6 (second series), active compounds read low 1.02 | S. cerevisiae deletion strains, locus YLR262C, strain YPT6, active compounds read low 0.963 | S. cerevisiae deletion strains, locus YLR268W, strain sec22, active compounds read low 0.978 | S. cerevisiae deletion strains, locus YLR320W, strain mms22, active compounds read low 1.05 | S. cerevisiae deletion strains, locus YLR330W, strain CHS5, active compounds read low 0.993 | S. cerevisiae deletion strains, locus YLR342W, strain FKS1 (second series), active compounds read low 1.03 | S. cerevisiae deletion strains, locus YLR342W, strain FKS1, active compounds read low 0.993 | S. cerevisiae deletion strains, locus YLR357W, strain rsc2, active compounds read low 0.998 | S. cerevisiae deletion strains, locus YLR370C, strain arc18, active compounds read low 0.991 | S. cerevisiae deletion strains, locus YLR371W, strain rom2, active compounds read low 0.95 | S. cerevisiae deletion strains, locus YLR384C, strain iki3, active compounds read low 0.997 | S. cerevisiae deletion strains, locus YLR418C, strain cdc73, active compounds read low 0.971 | S. cerevisiae deletion strains, locus YML016C, strain PPZ1, active compounds read low 0.992 | S. cerevisiae deletion strains, locus YML032C, strain rad52, active compounds read low 1.01 | S. cerevisiae deletion strains, locus YML120C, strain ndi1, active compounds read low 0.998 | S. cerevisiae deletion strains, locus YML124C, strain tub3, active compounds read low 0.997 | S. cerevisiae deletion strains, locus YMR058W, strain fet3, active compounds read low 0.998 | S. cerevisiae deletion strains, locus YMR078C, strain ctf18, active compounds read low 0.992 | S. cerevisiae deletion strains, locus YMR125W, strain sto1, active compounds read low 0.963 | S. cerevisiae deletion strains, locus YMR129W, active compounds read low 1 | S. cerevisiae deletion strains, locus YMR205C, strain PFK2, active compounds read low 1.03 | S. cerevisiae deletion strains, locus YMR223W, strain ubp8, active compounds read low 1.01 | S. cerevisiae deletion strains, locus YMR231W, strain pep5, active compounds read low 0.993 | S. cerevisiae deletion strains, locus YMR263W, strain SAP30, active compounds read low 0.953 and 0.994 | S. cerevisiae deletion strains, locus YMR307W, strain GAS1, active compounds read low 1.06 and 0.991 | S. cerevisiae deletion strains, locus YNL067W, strain RPL9B, active compounds read low 0.972 | S. cerevisiae deletion strains, locus YNL071W, strain lat1, active compounds read low 0.991 | S. cerevisiae deletion strains, locus YNL128W, strain TEP1, active compounds read low 0.92 and 0.999 | S. cerevisiae deletion strains, locus YNL153C, strain GIM3, active compounds read low 0.978 | S. cerevisiae deletion strains, locus YNL175C, strain NOP13, active compounds read low 1.01 | S. cerevisiae deletion strains, locus YNL183C, strain NPR1, active compounds read low 0.92 | S. cerevisiae deletion strains, locus YNL197C, strain WHI3, active compounds read low 1.02 | S. cerevisiae deletion strains, locus YNL209W, strain ssb2, active compounds read low 1.01 | S. cerevisiae deletion strains, locus YNL224C, strain SQS1, active compounds read low 1.01 | S. cerevisiae deletion strains, locus YNL233W, strain BNI4, active compounds read low 0.979 | S. cerevisiae deletion strains, locus YNL248C, strain rpa49, active compounds read low 0.967 | S. cerevisiae deletion strains, locus YNL250W, strain rad50, active compounds read low 0.98 | S. cerevisiae deletion strains, locus YNL271C, strain bni1, active compounds read low 0.994 | S. cerevisiae deletion strains, locus YNL298W, strain CLA4, active compounds read low 0.994 | S. cerevisiae deletion strains, locus YNL307C, strain MCK1, active compounds read low 1.01 | S. cerevisiae deletion strains, locus YNL322C, strain KRE1 (second series), active compounds read low 1 | S. cerevisiae deletion strains, locus YNL322C, strain KRE1, active compounds read low 0.977 | S. cerevisiae deletion strains, locus YNR049C, strain mso1, active compounds read low 0.997 | S. cerevisiae deletion strains, locus YNR052C, strain pop2, active compounds read low 0.997 | S. cerevisiae deletion strains, locus YOL006C, strain TOP1, active compounds read low 0.957 | S. cerevisiae deletion strains, locus YOL012C, strain htz1 0.788 | S. cerevisiae deletion strains, locus YOL147C, strain pex11, active compounds read low 0.993 | S. cerevisiae deletion strains, locus YOR001W, strain rrp6, active compounds read low 0.97 | S. cerevisiae deletion strains, locus YOR061W, strain CKA2, active compounds read low 0.955 | S. cerevisiae deletion strains, locus YOR069W, strain VPS5, active compounds read low 0.999 | S. cerevisiae deletion strains, locus YOR070C, strain gyp1, active compounds read low 1.02 | S. cerevisiae deletion strains, locus YOR080W, strain dia2, active compounds read low 1.01 | S. cerevisiae deletion strains, locus YOR083W, strain WHI5 (second series), active compounds read low 0.988 | S. cerevisiae deletion strains, locus YOR083W, strain WHI5, active compounds read low 1.04 | S. cerevisiae deletion strains, locus YOR106W, strain vam3, active compounds read low 1.03 | S. cerevisiae deletion strains, locus YOR136W, strain idh2, active compounds read low 0.997 | S. cerevisiae deletion strains, locus YOR144C, strain elg1, active compounds read low 0.999 | S. cerevisiae deletion strains, locus YOR184W, strain ser1, active compounds read low 1.03 | S. cerevisiae deletion strains, locus YOR231W, strain MKK1, active compounds read low 0.968 | S. cerevisiae deletion strains, locus YOR265W, strain rbl2, active compounds read low 1.01 | S. cerevisiae deletion strains, locus YOR270C, strain vph1, active compounds read low 0.991 | S. cerevisiae deletion strains, locus YOR290C, strain snf2, active compounds read low 0.968 | S. cerevisiae deletion strains, locus YOR316C, strain cot1, active compounds read low 0.988 | S. cerevisiae deletion strains, locus YPL051W, strain arl3, active compounds read low 1.04 | S. cerevisiae deletion strains, locus YPL055C, strain LGE1, active compounds read low 0.95 and 0.989 | S. cerevisiae deletion strains, locus YPL078C, strain atp4, active compounds read low 1.01 | S. cerevisiae deletion strains, locus YPL106C, strain sse1, active compounds read low 1.01 | S. cerevisiae deletion strains, locus YPL240C, strain hsp82, active compounds read low 1.01 | S. cerevisiae deletion strains, locus YPL241C, strain CIN2, active compounds read low 0.988 and 0.994 | S. cerevisiae deletion strains, locus YPL256C, strain CLN2, active compounds read low 0.979 | S. cerevisiae deletion strains, locus YPR119W, strain clb2, active compounds read low 1 | S. cerevisiae deletion strains, locus YPR141C, strain kar3, active compounds read low 0.975 | S. cerevisiae deletion strains, locus YPR163C, strain tif3, active compounds read low 1 | S. cerevisiae deletion strains, locus YPR167C, strain met16, active compounds read low 0.988 | S. cerevisiae deletion strains, strain wtn01, active compounds read low 0.983 | S. cerevisiae strains, strain wild type, active compounds read low 0.998
